# Assay outcomes (PubChem BioAssay)
# The list is not random: actives were taken first. Their share in the collection is about 1.1%.
# HTR5A ag ctr: counter-screen for OPRM1-OPRD1 agonists: human HTR5A agonism | 340,000 tested, 0.61% active | HTR5A agonist assay, luminescence, cell-based | AID 504692 | P47898 | activation, % at 9.3 µM; in the data active means activation mostly above about 9.5%, no sharp cut-off; inactive means mostly below about 7.6%;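 further: 0% = cells with vehicle only and 100% = reference agonist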
# Target sequence (P47898 whole entry, looked up): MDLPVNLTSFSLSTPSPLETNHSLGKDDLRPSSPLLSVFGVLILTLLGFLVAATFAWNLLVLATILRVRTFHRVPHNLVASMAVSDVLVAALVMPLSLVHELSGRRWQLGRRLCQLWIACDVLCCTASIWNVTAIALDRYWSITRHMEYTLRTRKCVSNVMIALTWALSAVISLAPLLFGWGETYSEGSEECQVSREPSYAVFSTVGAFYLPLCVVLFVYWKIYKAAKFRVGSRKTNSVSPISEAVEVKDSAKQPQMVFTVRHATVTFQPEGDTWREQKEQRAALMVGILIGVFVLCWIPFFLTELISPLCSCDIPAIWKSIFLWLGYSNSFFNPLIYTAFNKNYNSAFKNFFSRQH
# HTR5A inv ag: HTR5A inverse agonism, opioid heterodimer counter-screen. HTR5A cell line, luminescence. P47898. AID 504634. 340,000 tested, 0.083% active. inhibition, % at 9.3 µM; in the data active means inhibition mostly above about 23%, no sharp cut-off; inactive means mostly below about 18%;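 further: 0% = cells with DMSO and 100% = no-cell wells with DMSO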
# MOR-DOR ag: OPRM1-OPRD1 heterodimerization agonism. 340,000 tested, 0.3% active. P35372+P41143. cells, luminescence. activation, % at 9.3 µM; in the data active means activation above about 18%;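 further: 0% = vehicle-treated cells and 100% = reference agonist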
# OPRM1-OPRD1 inv: inverse agonist of human OPRM1-OPRD1 heterodimerization. P35372+P41143. cell-based MOR-DOR heterodimer luminescence, inverse agonism. inhibition, % at 9.3 µM. 340,000 tested, 0.21% active. AID 504357; in the data active means inhibition above about 22%, passing the limit was not always enough;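 further: 0% = cells with DMSO and 100% = wells without cells with DMSO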
# Active calls of the source: *; i = inactive; + = active, no number.
SMILES,HTR5A ag ctr,HTR5A inv ag,MOR-DOR ag,OPRM1-OPRD1 inv
COc1ccc(CNc2nc3nc(C)cc(C)n3n2)cc1OC,3.7,0.3,-2.6,12.9
N#CCCNS(=O)(=O)c1ccc(C(=O)OCC2CCCCC2)cc1,12.3*,1.2,7.3,-59.6
COc1ccc(S(=O)(=O)N2CCN(C(=O)C3CC(=O)N(c4ccccc4F)C3)CC2)cc1OC (centres undefined),6.8,-18.9,-0.8,3.4
N#Cc1ccc(S(=O)(=O)NC2CCCCNC2=O)cc1 (centres undefined),2.3,-8.2,-3.1,14.2
Nc1c(C(=O)Nc2ccc(S(=O)(=O)N3CCCC3)cc2)sc2nc3cc4c(cc3cc12)CCC4,0.2,15.0,1.9,-12.7
CN(C)c1ccc(C(=O)/C=C/c2cccnc2)cc1,9.2*,-34.5,-2.7,13.3
CNC[C@@H](CC1CCCCC1)NC[C@H](CC(C)C)NCCc1cccc(C(F)(F)F)c1,12.6*,-13.7,24.5*,-139.5
O=C(NCC(=O)N(c1cccc(F)c1)C(C(=O)NC1CCCC1)c1cccnc1)c1ccco1 (centres undefined),0.9,-0.5,-2.1,13.3
CCN(CC(=O)Nc1c(F)cccc1F)C(=O)CCCc1cccs1,1.1,-2.8,-0.8,3.4
Cn1c2ccccc2c(=O)c2c(=O)n(C3CCCCC3)c(-c3ccco3)nc21,13.2*,-48.2,-4.1,21.2
On1ccccc1=S,-9.8,22.8,i,+
CCCOc1ccccc1OCC(=O)N1CCN(S(=O)(=O)c2ccc(Cl)cc2)CC1,1.1,-2.5,-1.1,4.5
CCNC(=S)NNC(=O)CSc1nc2ccccc2[nH]1,-2.5,30.7,-5.7,26.1
Cn1c(=O)c2c(ncn2CC(COCc2ccc(Cl)cc2)OCc2ccc(Cl)cc2)n(C)c1=O (centres undefined),2.1,-5.7,-0.9,5.0
COC(=O)c1ccccc1OCCOCCOc1cccc2cccnc12,11.3*,-41.5,-1.7,8.9
Cc1nnc(NC(=O)c2ccc(S(=O)(=O)N(C)Cc3ccccc3)cc2)o1,-4.5,8.0,-2.8,15.7
O=C(CCc1ccccc1)NC(NC(=S)Nc1ccc(Cl)cc1)C(Cl)(Cl)Cl (centres undefined),12.4*,-10.6,16.7,-94.2
CC(=O)c1ccc(NC(=O)CSc2nnc(C3CC3)n2C2CC2)cc1,-4.0,16.1,-1.4,7.3
CCC1Nc2ncnc(N3CCN(c4ccccn4)CC3)c2N(Cc2ccc(Cl)cc2)C1=O (centres undefined),-29.1,77.0*,-13.8,80.0*
COc1cc2sc(NC(=O)c3ccco3)nc2cc1Cl,9.9*,-38.6,2.8,-13.1
CSc1nc(N)nc(SCC(=O)C23CC4CC(CC(C4)C2)C3)c1C#N,11.7*,-34.4,8.8,-47.1
COc1ccc(Nc2nc(Nc3ccc(OC)cc3)nc(SC3=NCCS3)n2)cc1,9.8*,-37.6,0.1,-0.6
O=C(Cn1c(=O)n(-c2ccc(F)cc2)c(=O)c2sccc21)NC1CCCCC1,12.2*,20.7,-2.7,13.8
O=C(O)CCC(=O)Nc1ccccc1C(=O)NCCc1ccccc1,11.5*,20.2,-1.7,8.7
C=CCC1CCC/C(=N\NS(=O)(=O)c2ccc(C)cc2)C1 (centres undefined),13.4*,-49.1,0.4,-2.3
SMILES,HTR5A ag ctr,HTR5A inv ag,MOR-DOR ag,OPRM1-OPRD1 inv
COc1cccc(CN(C)C(=O)Cn2cc(C)c(=O)[nH]c2=O)c1,2.5,-9.2,-2.0,9.4
Cc1nn(-c2ccc(N3CCOCC3)nn2)c(C)c1CCC(=O)N1CCN(C)CC1,-1.0,21.6,0.0,0.1
CN(C)CCCN(C(=O)c1ccc(S(=O)(=O)N(C)C2CCCCC2)cc1)c1nc2ccc(Br)cc2s1,-1.4,6.8,11.3,-58.8
CCn1c(Cc2cccs2)nnc1SCC(=O)Nc1ccc(OC)c(OC)c1,9.7*,-39.8,-1.2,6.7
Cc1cc(C)n(-c2ccnc3cc(Cl)ccc23)n1,-0.6,2.5,-0.4,2.1
NC(=O)C1CCN(c2nc(-c3ccccc3C(F)(F)F)cs2)CC1,6.7,-9.4,-2.1,11.8
Cn1c(=O)[nH]c(=O)c2c1nc(NC1CCCC1)n2Cc1ccccc1,10.0*,-37.9,-1.6,7.8
N#C/C(=C\c1cccc(Br)c1)C(=O)N1CCCCC1,-0.3,0.9,-1.9,10.3
O=C(CN1CC(c2ccccc2)CC1=O)Nc1ccc2c(c1)OCO2 (centres undefined),13.6*,-35.8,0.0,0.2
Cc1ccc(S(=O)(=O)N(CC(=O)NCCSc2ccccn2)c2ccc(C)c(C)c2)cc1,0.8,-1.9,1.6,-8.3
CCn1c(SCC(=O)Nc2ccc3c(c2)oc2ccccc23)nnc1-c1ccc(N)cc1,10.6*,-21.3,14.4,-79.9
COc1ccc(NC(=O)Nc2cccc(C(F)(F)F)c2)cn1,12.9*,-35.0,4.8,-24.0
CCOc1ccc2oc(C(=O)Nc3ccc(N4CCOCC4)cc3)c(C)c2c1,13.8*,11.3,1.6,-8.2
CCc1ccccc1NC(=O)Cn1nc(C(F)(F)F)c2c1CCC2,-8.9,10.8,1.1,-6.1
O=C(Cc1cccc(NC(=O)C2CCCN(C(=O)C3CCCC3)C2)c1)Nc1ccc(C(=O)N2CCOCC2)cc1 (centres undefined),5.3,-19.6,-2.5,11.7
Cc1ccccc1-c1cc2c(nn1)-c1ccccc1C2=O,1.0,-9.7,-2.4,14.3
COc1ccc(NS(=O)(=O)c2cccc3cccnc23)cc1,3.0,-22.8,-2.0,11.2
O=S(=O)(NCc1nnc2ccccn12)c1ccc(F)cc1,-1.0,2.7,-1.6,10.1
O=C(Nc1ccccc1)C(Cl)C(=O)c1ccccc1 (centres undefined),-13.4,50.7*,-19.1,95.6*
COc1ccc(C2C(O)C(c3c[nH]c4ccccc34)=NN2C(=O)CCl)cc1 (centres undefined),56.0*,-149.9,60.1*,-319.6
O=C(Nc1cccc(S(=O)(=O)N2CCCCC2)c1)c1ccc(S(=O)(=O)C(F)F)cc1,11.6*,-4.3,0.2,-0.7
O=C(COc1ccccc1)NS(=O)(=O)c1ccc(Cl)cc1,11.9*,-10.1,-1.7,8.9
O=C1c2ccccc2C(=O)N1CC1c2ccccc2CCN1C(=O)CN1CCOCC1 (centres undefined),10.6*,-27.2,0.1,-0.5
CC1CC(C)(C)NC(=S)N1CCC(=O)N1CCN(c2ccccc2)CC1 (centres undefined),-1.8,6.8,-2.5,11.1
O=CC1=C(c2ccccc2)Oc2ccccc2O1,11.3*,-42.0,6.0,-28.7
C=CCN1C(=O)c2oc3ccccc3c(=O)c2C1c1ccc(O)c(OC)c1 (centres undefined),2.4,-6.3,-1.6,9.1
O=C(c1ccco1)N1CCC(c2nc3c(nnn3Cc3c(Cl)cccc3Cl)c(=O)[nH]2)CC1,1.3,-29.9,0.4,-3.0
COc1ccc(NC(=O)CN2CCOCC2)cc1S(=O)(=O)N1CCCCC1,-1.9,4.3,2.4,-9.4
Cc1nc2c(C(=O)N3CCOCC3)cnn2c(C)c1Cc1ccc(Cl)cc1,11.5*,-17.6,3.8,-20.5
CCc1ccc(CNC(=O)C(=O)NCC2CCCO2)cc1 (centres undefined),2.0,-5.5,0.7,-3.2
